Most compounds without a hit are left out; they make up all but 2.2% or so of the library.
Calb FLC: C. albicans growth modulation with fluconazole; C. albicans CaCi-2 (fluconazole-resistant clinical isolate) + fluconazole, Alamar Blue growth, 48 h; growth inhibition, % (concentration not given with the values); hit rate 0.57% among 300,000;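 active = growth inhibition above about 58% in most replicates, limit read from the data, passing the limit was not always enough; inconclusive = exactly half the replicates above a set limit; inactive = most replicates below a set limit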;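 note: all wells also contain fluconazole at 8 µg/ml as a sub-toxic cotreatment; 0% = median of DMSO wells and 100% = median of geldanamycin control wells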
Beta apoptosis: blocks beta cell apoptosis; INS-1E cytokine-induced death, ATP luminescence, 48 h; percent of positive-control rescue, neutral wells zero; protection from apoptosis, % (no concentration beside the values); hit rate 0.8% among 300,000;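 active = Every replicate reaches about 75%, or at least half do and their mean reaches it too, limit read from the data; inconclusive = At least half of replicates reach the limit but their mean does not; inactive = Under half of replicates reach the limit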;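 note: 0% = cytokine-treated negative control wells and 100% = positive control rescue; higher means more ATP so stronger rescue from cytokine killing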
CSC inhib: cancer stem cell inhibition | AID 2717 | cancer stem cell-like cells viability, luminescence | hit rate 1.1% among 300,000 | inhibition, % at 7.5 µM; in the data active = inhibition above about 75%; inconclusive = no clear call, values can overlap the other calls; tested in HMLE shEcad cells
PfHsp90 yeast 2: reduces growth (ATP signal) of yeast expressing P. falciparum Hsp90 | S. cerevisiae expressing PfHsp90, BacTiter-Glo ATP, 48 h; yeast lacking PDR1 and PDR3 efflux regulators | inhibition, % at 9.4 µM | hit rate 0.32% among 310,000 | AID 504621;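 active = every replicate shows inhibition above about 80%, whatever the replicate mean, limit read from the data; inconclusive = mean inhibition reaches the set limit but some replicate falls short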;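 note: 0% = DMSO neutral controls and 100% = 20 µM radicicol positive controls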
Shn3 inh set2: Schnurri-3 reporter inhibition in Clone20 osteoblasts. inhibition, % at 12.5 µM. hit rate 0.52% among 360,000. Clone20 osteoblast Shn3 3'UTR firefly luciferase, 24 h. AID 588674;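 active = mean inhibition of at least 75% with every replicate also reaching 75%; inconclusive = mean inhibition at least 75% but some replicate below; inactive = mean inhibition below 75%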;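 note: 0% = median of neutral control wells and 100% = pilot-screen positive control compound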
The depositor's hits bear a star; u = inconclusive; x = no result shown.

SMILES | Calb FLC | Beta apoptosis | CSC inhib | PfHsp90 yeast 2 | Shn3 inh set2
Cc1ccc(C(C#N)c2ccc3c(C(F)(F)F)cc(C(F)(F)F)nc3n2)cc1 (configuration not stated) | 4 | 39 | 86* | -5 | 62
COc1cccc(NC(=O)c2ccc3nc(C)sc3c2)c1 | 99* | 0 | 1 | 2 | -64
O=C(CSc1nc(-c2ccco2)cc(C(F)(F)F)n1)NCCc1ccccc1 | 98* | -3 | 0 | -25 | -5
CC(O)CNC(=O)Cc1cc(=O)[nH]c(=O)[nH]1 (configuration not stated) | -7 | -2 | -9 | -57 | 4
Cc1noc(NC(=O)c2cccc(Cl)c2Cl)c1C#N | -2 | 6 | -4 | -7 | -14
O=S(=O)(c1cc(F)ccc1F)N1CCN(c2ncnc3ccccc23)CC1 | x | 104* | 48 | 7 | 88*
Fc1ccc(-c2nc3c(-c4ccccc4)cnn3cc2CCN2CCOCC2)cc1 | 1 | -5 | -8 | -3 | 15
Cc1cc(N/N=C/c2ccc(F)cc2)nc(-n2nc(C)cc2C)n1 | -13 | 110* | 5 | x | 17
CCC(C)N(C(=O)COC(=O)CNC(=O)c1ccccc1F)C1CCS(=O)(=O)C1 (configuration not stated) | 25 | -8 | 6 | -13 | -23
COc1ccccc1C(=O)NCC(=O)NCc1cc(=O)n(C)c(=O)n1C | -13 | -4 | -9 | 14 | -13
Cc1ccc(CNC(=O)N2CCN(S(=O)(=O)c3ccccc3)CC2)cc1 | -3 | 1 | -11 | 2 | 14
CCN(C(=O)CCS(=O)(=O)c1cccc2nonc12)c1ccc(C)c(C)c1 | 13 | -5 | -7 | -110 | -13
CCn1c(CN2CCCCCC2=O)nnc1SCc1cnc(-c2ccccc2)s1 | 78* | 4 | 39 | x | -10
Cc1c(O)ccc2c(CN3CCN(Cc4ccccc4)CC3)cc(=O)oc12 | 5 | -3 | 1 | 27 | -16
COc1ccc(C2=CC3=C(Br)C(=O)C(C)(OC(=O)c4cccs4)C(=O)C3=CO2)cc1 (configuration not stated) | -2 | -8 | 0 | 107* | -69
COc1ccc(CNC(=O)COC(=O)c2ccc(Br)o2)cc1 | x | 2 | -2 | 3 | 9
C(#Cc1ccccc1)C[N+]1(CC#Cc2cccc3ccccc23)CCCC1 | 90* | 77* | 15 | -1 | 84
O=C(Oc1ccc(Cl)c2cccnc12)N1CCOCC1 | -8 | -5 | -9 | -9 | -1
CCc1cc(SC#N)cc(C)c1NC(=O)CCl | -4 | 99* | 56 | 2 | 8
CC1(C)N=C(SCC(=O)Nc2ccccc2)C(c2ccc(Cl)cc2)=N1 | 9 | -11 | 11 | 18 | 0
CN(C)CCNC(=O)COc1ccc(C23CC4CC(CC(C4)C2)C3)cc1 | -15 | 13 | 82* | 4 | -25
COc1cc(N(C(C)=O)c2ccc(O)c(C(=O)O)c2)c2ncccc2c1 | x | x | x | x | -16
COc1ccc(C)cc1NC(=O)NNC(=O)c1cc2ccccc2cc1O | 93* | 0 | 6 | -9 | -19
CC(C)n1ncc2c(C(=O)N3CCN(Cc4ccc(Br)s4)CC3)cc(C3CC3)nc21 | x | 21 | 14 | 13 | 27
C[C@@]12C(=O)Nc3ccc(Br)cc3C(=O)N1[C@H]1c3ccccc3OC[C@@H]1[C@@H]2c1ccccc1 | x | 5 | 24 | 105* | 28
SMILES | Calb FLC | Beta apoptosis | CSC inhib | PfHsp90 yeast 2 | Shn3 inh set2
Oc1nc(Nc2ccccc2)sc1/C=C1\C=Nc2ccccc21 | 91* | 3 | u | 7 | x
O=C(NCc1ccco1)C1CCN(C(=O)c2ccc(Cl)cc2Cl)CC1 | 4 | -1 | -10 | -34 | 5
COc1cccc(-c2sc3ccc(OC)cc3c2C#CCCO)c1 | x | -6 | 116* | -22 | 4
Cc1cccc(C)c1NC(=O)CN(C)C(=O)C1CC(=O)N(c2cccc3ccccc23)C1 (configuration not stated) | x | x | x | -8 | 15
N#CC1=C(N)Oc2cc(N)ccc2C1c1ccccc1Cl (configuration not stated) | 1 | 2 | -3 | 11 | 8
Cc1nnc(NC(=O)c2ccc(S(=O)(=O)N3CCc4ccccc4C3)cc2)o1 | 50 | -2 | 25 | 14 | -2
Cc1c(CN(C)C)c2c(n1C)C(=O)c1ccc(Br)cc1-2 | -3 | 3 | 3 | -17 | 9
COC(=O)c1c(NC(=O)C2c3ccccc3Oc3ccccc32)sc(C)c1C | 18 | 17 | 25 | 7 | -5
Cc1cc(C)c(Nc2cc(S(=O)(=O)O)c(N)c3c2C(=O)c2ccccc2C3=O)c(C)c1 | x | 16 | 94* | 14 | 3
CC(=O)Nc1ccc(S(=O)(=O)N(C)c2ccccc2)cc1 | 7 | 3 | 26 | -1 | -2
O=C1N/C(=N\N=C\c2ccc3ncccc3c2)SC1Cc1ccc(SC(F)F)cc1 (configuration not stated) | 6 | 8 | -5 | 1 | -52
Cc1ccc(SC2=C(Sc3ccc(C)cc3)C(=O)c3ccccc3C2=O)cc1 | -5 | -23 | 78* | -9 | -17
Cc1ccc2c(c1)Sc1c(ccc3ccccc13)N2 | -5 | 104* | 39 | -19 | x
O=C(OCC(=O)C12CC3CC(CC(C3)C1)C2)c1ccc(O)cc1 | x | 5 | 39 | 99* | -6
COc1ccc(/C=C/C(=O)O)cc1COc1cccc(C)c1 | 1 | 7 | -1 | 1 | 2
COc1ccc(C(CNC(=O)c2cccc(S(=O)(=O)Nc3cccc(C)c3)c2)N2CCOCC2)cc1 (configuration not stated) | -2 | 4 | x | -8 | 11
COc1ccc(/C=C2\SC(=S)N(Cc3cccnc3)C2=O)cc1C | -3 | -3 | 80* | -40 | -14
CCCc1cc(-c2[nH]ncc2-c2ccc3c(c2)OCCCO3)c(O)cc1O | 11 | -21 | 95* | 2 | 32
CCC1(CC(C)C)SC(N)=NC1=O (configuration not stated) | x | x | x | 22 | -5
COc1ccc(Nc2nc(NCCO)nc(N3CCCC3)n2)cc1 | -10 | -5 | -1 | 22 | -5
O=c1c(Br)c(Br)cnn1-c1ccccc1 | x | x | x | -32 | 98*
CCC(C)NC(=O)NCc1ccccc1F (configuration not stated) | -7 | x | -11 | -27 | -8
Cn1c(=O)c([N+](=O)[O-])c(Cl)c2ccccc21 | 1 | x | x | x | 97*
COc1cc(OC)c2cc(C(=O)N[C@@H](Cc3ccccc3)C(=O)O)n(C)c2c1 | 7 | 1 | -5 | -12 | -3
COc1ccc2sc(N(CCCN(C)C)C(=O)c3ccc(S(=O)(=O)N4CCc5ccccc5C4)cc3)nc2c1 | -11 | x | 91* | 5 | -18

Screening data as filed in PubChem BioAssay.
